Compounds with a hit are over-represented: about 7.4% of the library has one in this group of screens.
HEK cytotox: Cytotoxic Profiling in HEK 293 Cell Line of Diverse Libraries Using Quantitative High-Throughput Screening | HEK 293 viability, ATP luminescence (CellTiter-Glo), 48-72 h | Potency, µM (highest dose often 115 µM), for inactives: top-dose activity change, negative = cytotoxicity, actives largely listed as inhibitors | 94,000 compounds, 6.6% hits; note: nearly all actives have a fitted effect of over 60% in size
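qHTS cytotoxicity; HEK 293, 250 cells/well; compound pinned; 48 or 72 hr, 37 degree Celsius, 5% CO2, 95% humidity; CellTiter-Glo, 10 min RT; luminescence (ATP).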
SNCA viab count: GF-AFC viability counterscreen for inhibitors of alpha-synuclein gene (SNCA) expression. HEK-293-SNCA-luc viability, GF-AFC fluorescence, 24 h. Potency, µM (series often up to 57.1 µM), for inactives: top-dose activity change, negative = cytotoxicity, usual class: cytotoxic. 150,000 compounds, 0.12% hits;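 note: 0% = DMSO-treated cells and -100% = medium-only wells without cells; nearly all actives have a fitted effect of over 30% in size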
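HEK-293-SNCA-luc cells (1500/well) plated 24 h, then exposed 24 h to a dilution series; GF-AFC added 30 min at 37C, fluorescence 405/540 nm; normalised to medium-only and DMSO wells, Hill fit.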
SNCA expr inhib: Primary qHTS assay for inhibitors of alpha-synuclein gene (SNCA) expression; HEK-293 SNCA-luciferase knock-in, luminescence, 24 h; Potency, µM (highest dose often 57.2 µM), for the others: top-dose activity change, negative = inhibition, hits mostly inhibitors; 140,000 compounds, 0.17% hits; AID 1671194, 2021;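 note: plate controls were DMSO cells for no effect and cell-free wells for full effect; nearly all actives have a fitted effect of over 45% in size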
3T3 cytotox: Cytotoxic Profiling in NIH 3T3 Cell Line of Diverse Libraries Using Quantitative High-Throughput Screening; NIH 3T3 viability, CellTiter-Glo ATP luminescence, 48-72 h; Potency, µM (titrated, usually from 96.7 µM), for the others: at the top dose activity change, negative = cytotoxicity, usual class: inhibitors; 94,000 compounds, 4.3% hits; AID 1345082, 2018; note: nearly all actives have a fitted effect of over 55% in size
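First NIH 3T3 cells are plated at 400 cells/well; next compound is pinned in; then plates incubate 48 or 72 hr at 37 °C; finally CellTiter-Glo is added and luminescence read after 10 min.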
FLuc inh: Firefly luciferase inhibition profiling of diverse chemical library using quantitative high-throughput screening | Luciferin 4-monooxygenase (Photinus pyralis), P08659 | purified P. pyralis luciferase, luminescence, biochemical | AID 1347043, 2019 | Potency, µM (doses to about 115 µM), hits mostly inhibitors | 76,000 compounds, 2.5% hits; note: nearly all actives have a fitted effect of over 65% in size
Target sequence (P08659 whole entry, looked up): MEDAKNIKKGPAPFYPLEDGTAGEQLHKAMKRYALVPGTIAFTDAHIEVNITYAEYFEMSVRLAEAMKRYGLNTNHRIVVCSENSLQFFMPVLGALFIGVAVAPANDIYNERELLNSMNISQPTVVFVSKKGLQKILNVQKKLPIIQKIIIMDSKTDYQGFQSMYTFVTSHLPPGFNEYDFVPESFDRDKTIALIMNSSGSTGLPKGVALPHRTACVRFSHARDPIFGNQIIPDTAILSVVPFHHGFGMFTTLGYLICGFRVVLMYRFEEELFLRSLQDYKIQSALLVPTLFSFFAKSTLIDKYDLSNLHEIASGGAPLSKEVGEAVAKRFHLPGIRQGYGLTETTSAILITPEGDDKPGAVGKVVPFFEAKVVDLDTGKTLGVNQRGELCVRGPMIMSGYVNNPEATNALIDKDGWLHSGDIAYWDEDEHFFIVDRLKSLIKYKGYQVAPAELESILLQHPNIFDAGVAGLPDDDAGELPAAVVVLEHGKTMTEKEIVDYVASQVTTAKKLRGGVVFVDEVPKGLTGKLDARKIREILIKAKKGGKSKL
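Purified P. pyralis luciferase (10nM final) in 50mM Tris acetate pH 7.5, 10mM Mg acetate, 0.01% Tween-20, 0.05% BSA with 10uM D-luciferin and 10uM ATP. Compounds titrated qHTS. Luminescence imaged on CCD.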
hNpr1 antagonist: Natriuretic polypeptide receptor (hNpr1) antagonism - Primary qHTS. HEK293 hNpr1 GloSensor cGMP, ANP-stimulated luminescence. Potency, µM (top dose mostly 46.3 µM), for the others: at the top dose activity change, negative = inhibition, actives largely listed as inhibitors. 76,000 compounds, 1.6% hits; calls by dose curve; note: nearly all actives have a fitted effect of over 60% in size
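HEK293 cells stably expressing human Npr1 and cGMP GloSensor pGS-40F, loaded 2 h with 2% GloSensor reagent, given compound 30 min at room temperature. Luminescence read before and 20 min after 0.1 nM hNppA.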
Starred values were filed as active, the others as inactive; i = inactive; ? = inconclusive; · = no result shown; [ ] = dose if it differs, or a comment. Unless noted, calls come from the whole dose curve; as a rule, active = well fitted curve in the direction sought with a large enough effect; inconclusive = small, poorly fitted or top-dose-only effect, or another doubt; inactive = no such curve, though single readings can be large; an effect the other way counts as inactive or inconclusive. Unless noted, % is set by controls: 0 for no effect and ±100 for the full control effect; potency is the fitted concentration of half-maximal effect.

SMILES	HEK cytotox	SNCA viab count	SNCA expr inhib	3T3 cytotox	FLuc inh	hNpr1 antagonist
O=C1Nc2ccccc2CN(Cc2ccc(Cl)cc2)C12CCNCC2	20µM*	-26%	-2%	14µM*	i	-16%
COc1ccc(CC(=O)N2CCC(N3C(=O)c4c(c(C)nn4-c4ccccc4)C3C(C)C)C2)cc1 (stereo unspecified)	?	·	·	40µM*	·	·
COc1ccccc1-c1cnc(Nc2cccnc2OC)c2c1CCO2	28µM*	-14%[87.6 µM]	10%[87.6 µM]	?	?	-23%[70.6 µM]
CC(NC(=O)c1csc(N2CCN(c3ccccc3F)CC2)n1)c1ccccc1 (stereo unspecified)	45µM*	4%	-6%	?	i	3%
COc1ccc(-c2cc(C[C@H]3CNCC[C@H]3CC(=O)NCc3ccc(OC)c(OC)c3)no2)cc1	-29%	7%	-18%	?	i	1%
O=C(c1ccncc1)N1CCN(Cc2ccccc2-c2cccnc2)CC1	-18%	28%[12.5 µM]	9%	-40%	·	·
COc1ccc(-c2noc(-c3nc(-c4ccccc4F)no3)n2)cc1OC	-3%	4%	34%	i	i	1%
COc1cc(OC)cc(C(=O)N2CCC(Cc3nc(-c4ccccc4)no3)CC2)c1	?	-2%	9%	?	i	?
CC(C)(Oc1nn(CC2CCOCC2)c2ccccc12)C(=O)NCCc1cccnc1	-22%[172 µM]	-6%[87.6 µM]	-14%[87.6 µM]	?	i	1%[70.6 µM]
CS(=O)(=O)c1ncc(Cl)c(C(=O)N(Cc2ccc(Cl)cc2)Cc2ccco2)n1	·	2.5µM*	?	·	·	·
CCCNC(=O)c1c(C)oc2ccn(Cc3ccc(F)cc3)c(=O)c12	35µM*	-8%	-17%	?	i	-15%
O=C(NCC1CCN(c2cc(-c3ccc(F)cc3)[nH]n2)CC1)c1n[nH]c2c1CCCC2	40µM*	-14%	-23%	35µM*	?	?
CCCNc1cc(N2CCC(CCC(=O)NCC3CC3)CC2)ncn1	i	6%	?	-25%	i	-10%
O=C(O)CCn1ncc2cc(OCC3CCN(C(=O)OC4CCCC4)CC3)ccc21	?	8%[87.6 µM]	3%[87.6 µM]	25µM*	?	1%[70.6 µM]
CC(C)CN(Cc1cccnc1)C1CN(C(=O)CC2CCCCC2)C1	?	-3%	0%	5.6µM*	i	-16%
CCOC(=O)C1CCCN(C(=O)c2cn3cc(-c4ccc(OC)cc4)sc3n2)C1 (stereo unspecified)	?	?	-10%	?	·	·
OCC1(Cc2ccccc2Cl)CCN(Cc2cc3ccccc3o2)CC1	18µM*	?	?	?	i	?
COc1ccc2c(c1)C(COCc1ccc(C(=O)O)cc1)=CC(C)(C)O2	-3%	·	·	?	·	·
CN(C(=O)Cc1cccc(Cl)c1)C1CCCc2ccccc21 (stereo unspecified)	100µM*	-14%[87.6 µM]	6%[87.6 µM]	?	i	6%[70.6 µM]
O=C(C1CCCN1C(=O)c1ccc(F)cc1)N1CCC(c2nc3ccncc3[nH]2)C1 (stereo unspecified)	i	?	6%	-12%	·	·
Cc1ccc(C)c(NC(=O)c2nc(S(=O)(=O)Cc3ccc(F)cc3)ncc2Cl)c1	·	2%	41%	·	·	·
CNC(=O)COC1CN(C(=O)c2ccc(C)cc2)CCC(=O)N(C)c2ccccc21 (stereo unspecified)	-10%[57.5 µM]	?	1%[25.6 µM]	?	·	·
COc1ccccc1Nc1ccnc(N2CCCC(C(=O)NCc3ccc(F)cc3)C2)n1 (stereo unspecified)	14µM*	1%[12.5 µM]	?	20µM*	·	·
O=C(Cc1ccccn1)NC1CCN(Cc2ccc(-c3ccsc3)cc2)C1 (stereo unspecified)	?	10%	0%	?	·	·
CCC(=O)N1CCc2ccc(OCc3nc(C(=O)NCCOC)co3)cc2C1c1ccc(C)cc1 (stereo unspecified)	28µM*	3%	-5%	-28%	i	0%
SMILES	HEK cytotox	SNCA viab count	SNCA expr inhib	3T3 cytotox	FLuc inh	hNpr1 antagonist
CC#CCn1cc2c3c(cccc31)[C@H](CC(C)C)N[C@H](C(=O)OC)C2	?	4%[87.6 µM]	-7%[87.6 µM]	?	i	-11%[70.6 µM]
COc1ccc(Nc2ccnc(N3CCC(NC(=O)c4ccccc4C)CC3)n2)cc1	40µM*	-1%	-1%	40µM*	·	·
Cc1ccc([S+](=O)([O-])NC2CCCN(Cc3ccc(-c4cncnc4)cc3)C2)cc1 (stereo unspecified)	?	5%[12.5 µM]	-4%	?	·	·
COc1ccc(C(=O)N2CCN(c3nccc(Nc4ccccc4OC)n3)CC2)cc1	40µM*	-8%	-20%	?	·	·
COc1ccc2oc(-c3ccc(C)c(NC(=O)Cc4ccc(Cl)cc4)c3)nc2c1	·	-17%	46%	·	·	·
O=C(NCc1ccc(F)cc1)C1CCCN(c2nccc(Nc3ccccc3F)n2)C1 (stereo unspecified)	?	-8%[12.5 µM]	4%	28µM*	·	·
O=C1c2cnc(-c3cncnc3)nc2OCCN1c1cccc(C(F)(F)F)c1	-15%[172 µM]	1%[87.6 µM]	5%[87.6 µM]	40µM*	i	-1%[70.6 µM]
N#Cc1cccc(C(=O)NC2CCN(c3cc(-c4ccc(F)cc4)[nH]n3)C2)c1 (stereo unspecified)	45µM*	-16%	?	?	i	-11%
CNC(=O)c1cc(C)nc2onc(C3CCCN3C(C)=O)c12 (stereo unspecified)	?	·	·	i	·	·
COc1ccccc1C(=O)N1CCC2(CC1)CC(=O)Nc1ccccc1O2	45µM*	-17%	33%	-11%	i	-20%
